A number with no mark means an inactive call. Records with an inconclusive call do not appear. Calls of active or inactive are those of the source. Unless noted, calls follow the shape of the dose curve; as a rule, active = well fitted curve in the direction sought with a large enough effect; inconclusive = small, poorly fitted or top-dose-only effect, or another doubt; inactive = no such curve, though single readings can be large; an effect the other way counts as inactive or inconclusive.

Test [1] can be described thus: AP1 Signaling Pathway (AID 357; active = well fitted curve in either direction with a large enough effect, not every such curve was filed as active;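 also: ME-180 reporter cells stimulated with EGF at its EC50 level; % is scaled to controls: 0 for no effect and ±100 for the full control effect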). As to conditions: ME-180 (cervical carcinoma) AP-1-bla reporter, EGF-induced, beta-lactamase ratio, 5 h; at 17.2 µM (top of the series) unless noted. In a few lines:
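Read-out was the 460nm/530nm emission ratio (excitation 405nm) after CCF4 loading for 2.5 hours at room temperature. Cells carried an AP-1-driven beta-lactamase reporter, were stimulated with EC50 EGF plus compound for 5 hours, and AC50 values came from titrations.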

The target in test [2] is Cytochrome P450 1A2 (Homo sapiens) (UniProt P05177). Kind of test: p450-cyp1a2 (AID 410; calls by dose curve; also: potency is read from the fitted curve at half-maximal effect;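 as to activity change, negative = inhibition: -100% = full effect of reference inhibitor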). In a few lines: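 Human CYP1A2 (20nM) demethylated Luciferin-ME at its Km (100uM) in 100mM KPO4. After 10 min compound preincubation, NADPH regeneration ran the reaction 60 min at room temperature. Luciferin was read by luminescence, normalized to 57 uM furafylline.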
Test [3] is described as follows: Stat Signaling Pathway (AID 446; active = well fitted curve in either direction with a large enough effect, not every such curve was filed as active;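 also: ME-180 cervical cancer cells given 40 pM IL-6 alongside compound; SIE-controlled beta-lactamase reporter measured as 460/530 nm FRET emission ratio; % is scaled to controls: 0 for no effect and ±100 for the full control effect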). In a few lines:
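IL-6/STAT signaling read in ME-180 cells via an SIE beta-lactamase reporter. Stimulus was 40 pM IL-6 (its AC50) for 5 hrs, so both activation and inhibition register.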

In test [4] the target is Glucocorticoid receptor (Homo sapiens) (UniProt P04150). Kind of test: GR-GFP Redistribution (AID 450;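 active = compounds whose dose series gives a full or clear partial fitted curve of increased nuclear translocation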; also: potency is read from the fitted curve at half-maximal effect). Particulars: U2OS GR-GFP nuclear translocation, laser cytometry, 2 h.
Test [5] has the same target. Kind of test: GR-EFC Redistribution (AID 451; calls by dose curve; also: potency is read from the fitted curve at half-maximal effect). Particulars: CHO-K1 GR-EFC translocation, beta-gal luminescence, 2 h. The method in brief:
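Translocation of GR-ED fusion to nuclear EA restores b-gal, read by luminescence after 1 h room-temperature detection. Engineered CHO-K1 biosensor cells, 1,000/well, exposed 2 h at 37 C to titrations up to 46 uM final.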

Test [6] concerns the target Mitogen-activated protein kinase 10 (Mus musculus) (UniProt Q61831). Kind of test: JNK3 AlphaScreen Assay (AID 530; active = well fitted curve in either direction with a large enough effect, not every such curve was filed as active;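 also: kinase came from lysate of stimulated human HepG2 cells; signal reports phosphorylation of biotinylated GST-cJun 1-79 at Ser73 with 10 µM ATP; % is scaled to controls: 0 for no effect and ±100 for the full control effect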). The method in brief: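 Room-temperature AlphaScreen kinase assay; pre-activated HepG2 lysate as JNK3 source, biotin-GST-cJun(1-79) substrate, 10 uM ATP, compound 15 min preincubation.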
Background: In Alpha technology, singlet oxygen from a donor bead excites a nearby acceptor bead.

The target of test [7] is 3',5'-cyclic-AMP phosphodiesterase 4B (Homo sapiens) (UniProt Q07343). Kind of test: qHTS Assay for Inhibitors of PDE-IV (AID 607; active = well fitted activation curve with a large enough effect in the main read-out, with a control signal flat, not every such curve was filed as active; also: % of control where 0% means no effect). In a few lines: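 Live HEK293 cells with a modified cyclic nucleotide-gated (CNG) channel report intracellular cAMP via membrane-potential dye fluorescence (ex 535/em 590 nm). Endogenous PDE-IV was targeted. Compounds were tested at up to 22.9 uM final; RO 20-1724 100 uM served as control.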
Background: In qHTS, concentration-response curves come from the screen itself.

Test [8] concerns the target Guanine nucleotide-binding protein G(i) subunit alpha-1 (Homo sapiens) (UniProt P63096). Kind of test: qHTS Assay for Inhibitors of RGS12 GoLoco Motif Activity (Green Fluorophore) (AID 879).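 Also: 0% = labeled peptide with Gαi1 and full inhibition = labeled peptide alone without protein; negative values mean loss of peptide binding seen as reduced polarization.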 In a few lines: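 Fluorescence polarization assay: 50 nM Gαi1 with 10 nM FITC-labeled RGS12 GoLoco peptide in 10 mM Tris pH 7.5, 150 mM NaCl, 0.1 mM GDP, 0.05% NP40, 10 min at room temperature with compound.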

Test [9] is described as follows: qHTS Assay for Identification of Small Molecule Agonists for Thrombopoietin (TPO) Signaling Pathway (AID 917). Also: % is scaled to controls: 0 for no effect and ±100 for the full control effect. The method in brief: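 We measured Glycoprotein IIb promoter–luciferase output in IL-3-starved Ba/F3 murine cells expressing the human TPO receptor after 24 hrs at 37 C with compounds and 26 pM TPO.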
Test [10] has as its target Muscarinic acetylcholine receptor M1 (Rattus norvegicus) (UniProt P08482). Kind of test: qHTS Assay for Antagonists of Acetylcholine Muscarinic M1 Receptor: Kinetic Measurement of Intracellular Calcium Response (AID 943). Also: nearly all actives have a fitted effect of over 75% in size. Also: potency is read from the fitted curve at half-maximal effect.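 As to activity change, negative = inhibition: Fluo-4 calcium signal as peak divided by basal fluorescence over 4 min.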 In a few lines:
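CHO cells stably expressing rat M1 were loaded with no-wash Fluo-4 dye for 1 h at 37C, pre-incubated 10 min with compound, then challenged with EC80 carbachol (100 nM final); kinetic calcium read 4 min, peak/basal ratio.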

Test [11] shares this target. Kind of test: qHTS Assay for Antagonists of Acetylcholine Muscarinic M1 Receptor: Measurement of IP-One Response (AID 944). Also: nearly all actives have a fitted effect of over 75% in size. Also: potency is read from the fitted curve at half-maximal effect. In a few lines: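 CHO cells expressing rat M1 receptor, recovered overnight, were pre-incubated 10 min with compound, then stimulated 30 min with carbachol at EC80 (200 nM) in LiCl-containing buffer, pH 7.4. IP1 accumulation was read by HTRF (620/665 nm).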

For test [12], the target named is Pyruvate kinase (Leishmania mexicana) (UniProt Q27686). Kind of test: qHTS Validation Assay for Inhibitors of Leishmania Mexicana Pyruvate Kinase (AID 945).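 Also: 0% = DMSO only neutral control wells.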 The method in brief: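 Luminescent ATP detection (PKLight) after a 1 h room-temperature reaction of 0.2 nM LmPYK E451W mutant with 0.5 mM PEP and 0.1 mM ADP at pH 7.2. Activity is normalized to DMSO-only control wells.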

In test [13] the target is Pyruvate kinase PKM (Homo sapiens) (UniProt P14618). Kind of test: qHTS Assay for Activators of Human Muscle Pyruvate Kinase (AID 954; active = well fitted curve in the direction sought with a large enough effect, not every such curve was filed as active;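 also: 0% = uninhibited enzyme and -100% = no enzyme or full thiadiazolimine inhibition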). In a few lines: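 Enzyme was run at intermediate activity so both inhibitors and activators could be detected. ATP formed from ADP and PEP by 0.1 nM human PKM2 during a 1 h room-temperature incubation was quantified by coupled luciferase luminescence.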

Test [14] has as its target Alpha-galactosidase (Coffea arabica) (UniProt Q42656). Kind of test: Counterscreen for Glucocerebrosidase Inhibitors: qHTS Assay for Coffee Bean alpha-Galactosidase at pH 4.5 (AID 957).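 Also: plate controls were enzyme alone for no effect and no enzyme for full effect.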 In a few lines: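 Green coffee bean enzyme (2 nM final) was incubated with compounds (0.7 nM to 77 uM) and 4-methylumbelliferyl alpha-D-galactopyranoside (80 uM final) in 50 mM citric acid, 0.005% Tween-20, pH 4.5, 20 min at room temperature; AC50 from Hill fits.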
On the technique in general: Counterscreens check selectivity or assay interference.

Test [15] concerns the target Alpha-galactosidase A (Homo sapiens) (UniProt P06280). Kind of test: Counterscreen for Glucocerebrosidase Inhibitors: qHTS Assay for Human alpha-Galactosidase at pH 4.5 (AID 992). Also: 0% is about no effect. The method in brief: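 Read-out is 4-methylumbelliferone fluorescence (365 nm excitation, 440 nm emission) after a pH 10 NaOH/glycine stop. Reactions held 2 nM enzyme and 80 uM substrate at pH 4.5 for 20 min at room temperature.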

In test [16] the target is alpha-glucosidase (Oryza sativa, rice) (UniProt Q653V4). Kind of test: Counterscreen for Glucocerebrosidase Inhibitors: qHTS Assay for Rice alpha-Glucosidase at pH 5.0 (AID 997).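 Also: 0% = full activity with enzyme and -100% = basal without enzyme.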 In a few lines: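 Rice alpha-glucosidase (4 nM final) with 400 uM 4-methylumbelliferyl-alpha-D-glucopyranoside in citrate buffer pH 5.0, 20 min at room temperature, stopped at pH 10; fluorescence 365/440 nm, compounds 0.7 nM–77 uM, AC50 from Hill fits.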

For test [17], the target named is Alpha-galactosidase (Coffea arabica) (UniProt Q42656). Kind of test: Counterscreen for Glucocerebrosidase Inhibitors: qHTS Assay for Coffee Bean alpha-Galactosidase at pH 5.9 (AID 998).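 Also: plate controls were uninhibited enzyme for no effect and no-enzyme basal signal for full effect.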 In a few lines: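 Compounds were titrated from 0.7 nM to 77 uM against green coffee bean alpha-galactosidase (2 nM) using 80 uM fluorogenic 4-methylumbelliferyl substrate. After 20 min at room temperature, reactions were stopped at pH 10 and read by fluorescence.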

Test [18] can be described thus: NFAT Signaling Pathway (AID 444; active = well fitted curve in either direction with a large enough effect, not every such curve was filed as active). Particulars: Jurkat NFAT-bla M1, carbachol, beta-lactamase ratio, 5 h; at 17.2 µM (top of the series) unless noted. The method in brief:
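Read-out: CCF4 FRET ratio (460 nm/530 nm) after 1 h RT dye loading, used for %activity and AC50 from titration series. Cells: Jurkat NFAT-β-lactamase/M1 line, treated with compound plus 1 uM carbachol for 5 h, 37 °C.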

Test [19] deals with Cytochrome P450 3A4 (Homo sapiens) (UniProt P08684). Kind of test: qHTS Assay for Inhibitors and Substrates of Cytochrome P450 3A4 (AID 884). Also: potency is read from the fitted curve at half-maximal effect; nearly all actives have a fitted effect of over 50% in size. In a few lines:
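20 nM human CYP3A4 with 25 uM Luciferin-PPXE (at KM) in 200 mM KPO4, preincubated 10 min with compound; NADPH regeneration started a 60 min RT reaction. Luciferin detected by luminescence, normalized to 57 uM ketoconazole as full inhibition.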

For test [20] the target is unchanged. Kind of test: qHTS Assay for Activators of Cytochrome P450 3A4 (AID 885). Also: nearly all actives have a fitted effect of over 65% in size. The method in brief: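 Quantitative HTS format: compounds preincubated with 20nM human CYP3A4 and Luciferin-PPXE substrate at KM, reaction started by NADPH regeneration, stopped after 60 min, luciferase luminescence read 20 min later.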
Test [21] in a line: qHTS Assay for Identification of Small Molecule Antagonists for Thrombopoietin (TPO) Signaling Pathway (AID 918). Also: potency is read from the fitted curve at half-maximal effect; nearly all actives have a fitted effect of over 60% in size. Particulars: TPO-dependent cell signaling reporter, antagonist mode. In a few lines:
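Murine Ba/F3 cells stably expressing human TPO receptor and a Glycoprotein IIb promoter–luciferase reporter were IL-3-starved overnight, treated with compounds plus TPO (26 pM final, its EC50) for 24 hrs at 37 C, then read by luminescence.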

Chain of Alpha-galactosidase A (Homo sapiens) (P06280 whole entry, looked up): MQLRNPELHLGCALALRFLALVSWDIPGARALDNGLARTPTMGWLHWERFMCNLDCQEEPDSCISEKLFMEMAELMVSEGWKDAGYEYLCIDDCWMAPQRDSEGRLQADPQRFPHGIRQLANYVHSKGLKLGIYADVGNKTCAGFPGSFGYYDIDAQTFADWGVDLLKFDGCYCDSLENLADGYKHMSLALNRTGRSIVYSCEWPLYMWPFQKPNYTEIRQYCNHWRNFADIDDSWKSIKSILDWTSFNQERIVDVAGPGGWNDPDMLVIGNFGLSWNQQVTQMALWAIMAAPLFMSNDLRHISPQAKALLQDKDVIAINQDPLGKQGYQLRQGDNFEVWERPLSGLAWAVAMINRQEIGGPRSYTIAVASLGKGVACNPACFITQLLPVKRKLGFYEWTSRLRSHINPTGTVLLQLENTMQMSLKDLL
Chain of Glucocorticoid receptor (Homo sapiens) (P04150 whole entry, looked up): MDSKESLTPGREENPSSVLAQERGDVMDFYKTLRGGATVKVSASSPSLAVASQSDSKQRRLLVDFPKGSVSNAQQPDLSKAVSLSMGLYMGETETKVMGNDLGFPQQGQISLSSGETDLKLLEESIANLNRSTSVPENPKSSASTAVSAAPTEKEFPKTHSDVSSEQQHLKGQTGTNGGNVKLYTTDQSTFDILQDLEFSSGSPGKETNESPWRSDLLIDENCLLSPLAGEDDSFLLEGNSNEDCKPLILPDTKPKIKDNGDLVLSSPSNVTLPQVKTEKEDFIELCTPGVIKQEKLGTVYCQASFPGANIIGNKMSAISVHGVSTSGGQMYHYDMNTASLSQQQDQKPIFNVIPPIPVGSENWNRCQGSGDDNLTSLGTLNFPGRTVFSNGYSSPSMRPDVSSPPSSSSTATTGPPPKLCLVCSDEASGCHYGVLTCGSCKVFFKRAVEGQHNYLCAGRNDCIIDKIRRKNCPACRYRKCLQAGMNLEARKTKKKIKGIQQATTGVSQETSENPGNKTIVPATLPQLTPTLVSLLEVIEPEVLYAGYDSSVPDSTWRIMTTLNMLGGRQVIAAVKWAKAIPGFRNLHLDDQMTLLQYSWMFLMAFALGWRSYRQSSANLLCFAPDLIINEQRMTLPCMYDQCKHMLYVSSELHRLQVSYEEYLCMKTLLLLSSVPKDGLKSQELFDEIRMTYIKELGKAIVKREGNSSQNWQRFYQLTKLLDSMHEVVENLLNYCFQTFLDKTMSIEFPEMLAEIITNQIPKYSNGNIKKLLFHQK
Chain of Cytochrome P450 3A4 (Homo sapiens) (P08684 whole entry, looked up): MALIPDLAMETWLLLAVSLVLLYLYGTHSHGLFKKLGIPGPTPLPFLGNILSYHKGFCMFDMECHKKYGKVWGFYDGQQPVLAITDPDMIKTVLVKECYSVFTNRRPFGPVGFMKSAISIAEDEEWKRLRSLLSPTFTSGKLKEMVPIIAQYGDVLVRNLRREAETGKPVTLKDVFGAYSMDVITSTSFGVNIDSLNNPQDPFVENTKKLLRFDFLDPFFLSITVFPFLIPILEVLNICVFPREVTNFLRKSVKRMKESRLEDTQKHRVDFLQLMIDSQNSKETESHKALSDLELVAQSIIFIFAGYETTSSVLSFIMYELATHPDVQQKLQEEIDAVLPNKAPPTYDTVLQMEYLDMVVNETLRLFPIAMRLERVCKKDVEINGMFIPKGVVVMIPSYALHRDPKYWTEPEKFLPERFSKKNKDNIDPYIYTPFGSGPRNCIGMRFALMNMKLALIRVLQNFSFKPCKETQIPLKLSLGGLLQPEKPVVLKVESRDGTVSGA
Chain of Guanine nucleotide-binding protein G(i) subunit alpha-1 (Homo sapiens) (P63096 whole entry, looked up): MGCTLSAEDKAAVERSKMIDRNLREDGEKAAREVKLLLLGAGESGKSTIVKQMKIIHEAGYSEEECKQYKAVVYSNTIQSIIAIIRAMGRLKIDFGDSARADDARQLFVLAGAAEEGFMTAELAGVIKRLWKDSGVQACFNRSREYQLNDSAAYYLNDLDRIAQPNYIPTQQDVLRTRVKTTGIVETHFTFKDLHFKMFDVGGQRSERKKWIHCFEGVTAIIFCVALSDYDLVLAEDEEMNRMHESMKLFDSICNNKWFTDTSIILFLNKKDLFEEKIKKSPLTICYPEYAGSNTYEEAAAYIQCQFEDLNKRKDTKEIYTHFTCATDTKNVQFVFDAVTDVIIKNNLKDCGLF
Chain of Pyruvate kinase (Leishmania mexicana) (Q27686 2-499 E452W): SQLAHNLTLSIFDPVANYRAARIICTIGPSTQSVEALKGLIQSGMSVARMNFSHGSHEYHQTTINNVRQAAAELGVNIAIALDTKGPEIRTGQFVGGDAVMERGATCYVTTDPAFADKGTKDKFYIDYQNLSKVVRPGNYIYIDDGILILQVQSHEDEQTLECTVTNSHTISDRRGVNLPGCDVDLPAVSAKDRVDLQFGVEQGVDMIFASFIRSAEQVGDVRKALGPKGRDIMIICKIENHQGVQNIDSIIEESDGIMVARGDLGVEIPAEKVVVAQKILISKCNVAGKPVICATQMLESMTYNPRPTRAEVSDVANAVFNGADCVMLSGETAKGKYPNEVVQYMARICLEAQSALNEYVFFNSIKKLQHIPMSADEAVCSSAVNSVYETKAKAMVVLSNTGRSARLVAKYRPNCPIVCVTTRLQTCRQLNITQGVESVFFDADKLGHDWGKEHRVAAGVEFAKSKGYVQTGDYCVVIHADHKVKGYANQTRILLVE
Chain of Pyruvate kinase PKM (Homo sapiens) (P14618 whole entry, looked up): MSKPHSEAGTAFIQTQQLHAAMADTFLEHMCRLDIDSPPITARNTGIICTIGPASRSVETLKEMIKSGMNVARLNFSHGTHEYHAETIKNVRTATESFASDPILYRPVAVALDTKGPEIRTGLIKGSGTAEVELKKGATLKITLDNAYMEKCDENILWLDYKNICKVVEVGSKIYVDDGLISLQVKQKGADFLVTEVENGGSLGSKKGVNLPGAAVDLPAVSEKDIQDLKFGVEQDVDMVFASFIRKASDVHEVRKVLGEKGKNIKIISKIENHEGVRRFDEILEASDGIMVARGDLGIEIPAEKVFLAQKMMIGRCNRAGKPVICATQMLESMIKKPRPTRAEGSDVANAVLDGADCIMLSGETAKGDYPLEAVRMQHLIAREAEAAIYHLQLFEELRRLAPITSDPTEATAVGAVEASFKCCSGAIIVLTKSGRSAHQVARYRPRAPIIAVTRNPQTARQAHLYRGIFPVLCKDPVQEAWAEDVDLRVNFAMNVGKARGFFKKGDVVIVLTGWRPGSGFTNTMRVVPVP
Chain of Cytochrome P450 1A2 (Homo sapiens) (P05177 whole entry, looked up): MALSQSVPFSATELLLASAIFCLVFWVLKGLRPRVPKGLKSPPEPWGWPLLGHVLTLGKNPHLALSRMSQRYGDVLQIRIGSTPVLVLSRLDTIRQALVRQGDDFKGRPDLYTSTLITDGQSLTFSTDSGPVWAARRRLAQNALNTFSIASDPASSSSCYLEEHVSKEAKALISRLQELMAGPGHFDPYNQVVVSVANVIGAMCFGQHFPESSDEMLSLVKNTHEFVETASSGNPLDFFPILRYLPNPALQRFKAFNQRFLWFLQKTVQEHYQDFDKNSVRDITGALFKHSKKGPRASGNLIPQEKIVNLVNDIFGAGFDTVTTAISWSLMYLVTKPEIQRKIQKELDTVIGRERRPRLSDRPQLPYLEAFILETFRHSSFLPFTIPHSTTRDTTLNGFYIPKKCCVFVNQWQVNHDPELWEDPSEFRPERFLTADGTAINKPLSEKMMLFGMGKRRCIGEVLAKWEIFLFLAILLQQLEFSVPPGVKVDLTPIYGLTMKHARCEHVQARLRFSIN
Chain of 3',5'-cyclic-AMP phosphodiesterase 4B (Homo sapiens) (Q07343 whole entry, looked up): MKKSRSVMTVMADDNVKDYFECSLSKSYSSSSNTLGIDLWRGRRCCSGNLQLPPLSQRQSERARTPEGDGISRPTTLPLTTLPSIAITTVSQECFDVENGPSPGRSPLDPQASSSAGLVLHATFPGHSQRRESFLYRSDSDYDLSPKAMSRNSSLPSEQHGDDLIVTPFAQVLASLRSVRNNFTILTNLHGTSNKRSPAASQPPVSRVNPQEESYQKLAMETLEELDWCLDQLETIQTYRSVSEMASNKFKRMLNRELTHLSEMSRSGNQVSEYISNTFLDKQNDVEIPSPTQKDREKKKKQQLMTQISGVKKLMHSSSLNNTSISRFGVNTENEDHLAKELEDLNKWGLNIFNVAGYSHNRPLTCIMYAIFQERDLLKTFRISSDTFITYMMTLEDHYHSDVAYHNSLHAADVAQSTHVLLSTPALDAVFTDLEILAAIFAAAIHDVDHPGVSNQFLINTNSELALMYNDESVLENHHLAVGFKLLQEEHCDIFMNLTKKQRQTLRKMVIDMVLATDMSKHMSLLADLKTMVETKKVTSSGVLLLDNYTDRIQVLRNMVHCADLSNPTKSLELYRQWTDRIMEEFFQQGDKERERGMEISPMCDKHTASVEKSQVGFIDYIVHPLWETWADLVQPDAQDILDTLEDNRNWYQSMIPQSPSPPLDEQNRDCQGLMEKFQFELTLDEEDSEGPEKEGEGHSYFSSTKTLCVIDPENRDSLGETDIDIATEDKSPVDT
Chain of Muscarinic acetylcholine receptor M1 (Rattus norvegicus) (P08482 whole entry, looked up): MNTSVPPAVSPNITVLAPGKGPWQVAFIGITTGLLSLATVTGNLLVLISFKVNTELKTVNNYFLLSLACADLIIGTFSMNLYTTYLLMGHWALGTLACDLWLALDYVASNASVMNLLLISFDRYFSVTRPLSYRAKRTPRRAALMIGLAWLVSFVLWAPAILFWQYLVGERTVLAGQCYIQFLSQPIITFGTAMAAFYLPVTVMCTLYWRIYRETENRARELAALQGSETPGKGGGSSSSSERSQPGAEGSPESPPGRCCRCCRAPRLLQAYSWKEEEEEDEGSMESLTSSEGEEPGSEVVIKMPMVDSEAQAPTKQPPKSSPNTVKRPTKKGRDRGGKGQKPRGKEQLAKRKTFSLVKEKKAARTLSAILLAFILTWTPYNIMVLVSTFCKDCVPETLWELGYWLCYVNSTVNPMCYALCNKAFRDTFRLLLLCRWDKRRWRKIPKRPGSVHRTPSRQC

With `CCCC[N+]1(C)[C@@H]2CC(OC(=O)[C@@H](CO)c3ccccc3)C[C@H]1[C@H]1O[C@H]12` (stereo not given in full), in test [1], the activity change, negative = inhibition was 5.93% [at 38 µM]. Further, the Potency result in test [2], in test [8] and in test [12] was “inactive” in each case. Besides, the compound was called inactive in test [3], in test [6], in test [7], in [9], in [13] and in test [14]. For the same compound, the result in test [15], in test [16] and in [17] was inactive. For the same compound, the Potency was more than 46 µM in test [4], more than 46 µM in test [5], 0.141 µM (active) in test [10] and 0.562 µM (active) in [11].

As to `C/C=C(\C)C(=O)O[C@@H]1C(C)=C2[C@H]([C@@H]1OC(=O)CCCCCCC)[C@@](C)(OC(C)=O)C[C@@H](OC(=O)CCC)[C@@]1(O)[C@H]2OC(=O)[C@]1(C)O`, the results for the activity change, negative = inhibition in test [1] and in test [18] were 19.3% [at 38 µM] and -79.7% [activator] [at 38 µM] (active), respectively. In addition, the Potency in [2] is 39.8 µM (active); in test [4], more than 46 µM; in test [5], more than 46 µM; in test [19], 3.98 µM (active); in test [21] it was 0.0501 µM (active). The call in test [6], in [7], in test [13], in test [15], in test [16] and in test [17] was inactive. Moreover, the Potency entry in test [8], in test [20], in test [10], in [11] and in [12] was “inactive” each time.

For `CCOCCN1CCC(OC(C)=O)C(C)C1` (stereo not given), the activity change, negative = inhibition is -2.51% in [1] and -5.87% in test [18]. Besides, the outcome in test [3] was inactive. Moreover, in test [4], the Potency is more than 20.6 µM.

Consider `NCC[Se][Se]CCN`, for which the values for the activity change, negative = inhibition in [1] and in test [6] were 19.7% [at 7.69 µM] and -20.9% [at 11.4 µM], respectively. Also, the figures for the Potency in [2], in test [4] and in [5] were 3.16 µM (active), more than 46 µM and more than 9.22 µM, respectively. The result in test [3] and in test [7] was inactive.

As for `CN(C)CCc1nn[nH]n1`, the activity change, negative = inhibition in test [1] is 1.85%; in test [18], -0.26%. In [3], the compound was classed as inactive. The Potency in test [4] is more than 20.6 µM.

Consider `C[C@H](N)c1cccc(Cl)c1Cl`, for which the activity change, negative = inhibition in test [1] was 19.1% [at 38 µM]; in test [18] it was 7.99% [at 38 µM]. In addition, the Potency in test [2] was 1.26 µM (active); in test [4] it was more than 46 µM; in test [5], more than 46 µM. The call in test [7], in test [9], in [13], in [14], in [15] and in test [16] was inactive. Moreover, the outcome in test [17] was inactive. The Potency entry in test [8], in test [20], in [11] and in test [12] was “inactive” in each case.

Regarding `CC(=NCCO)c1c(O)n(C)c(=O)n(C)c1=O`, the figures for the activity change, negative = inhibition in test [1] and in [18] were 9.85% and -3.31%, respectively. Moreover, the result in test [3] was inactive. Further, the Potency in [4] is more than 20.6 µM.

Values taken from PubChem BioAssay (NCATS).
